# From article PMC7862700, “An all-to-all approach to the identification of sequence-specific readers for epigenetic DNA modifications on cytosine”
# Key:
# Assay in all cases: DAPPL (digital affinity profiling via proximity ligation, sequencing); 10 mM Tris-HCl pH 7.5, 50 mM NaCl, 1 mM DTT, 4% glycerol, room temperature, 30 min; GST-TFs on glutathione beads, 16-mer random dsDNA library, 0.1% formaldehyde crosslink after washing; high values mean tight binding
# [1] = biological target: T1, FLI1 (Homo sapiens, UniProt Q01543 1-452); conditions: protein: recombinant; tags: N-terminal GST; dsDNA, one strand shown
# T1 sequence: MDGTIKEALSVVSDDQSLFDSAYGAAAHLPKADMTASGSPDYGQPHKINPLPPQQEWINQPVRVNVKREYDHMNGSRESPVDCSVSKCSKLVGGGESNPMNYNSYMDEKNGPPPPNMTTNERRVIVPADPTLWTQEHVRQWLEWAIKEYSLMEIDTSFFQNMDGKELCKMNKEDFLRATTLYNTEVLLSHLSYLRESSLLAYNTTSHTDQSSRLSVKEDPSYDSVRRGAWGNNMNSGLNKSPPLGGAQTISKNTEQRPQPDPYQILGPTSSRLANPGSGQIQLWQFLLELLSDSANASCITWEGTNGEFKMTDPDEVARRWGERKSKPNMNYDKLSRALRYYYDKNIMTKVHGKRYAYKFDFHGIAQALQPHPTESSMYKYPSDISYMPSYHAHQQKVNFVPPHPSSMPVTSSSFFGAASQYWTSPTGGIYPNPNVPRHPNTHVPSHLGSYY
# Procedure, shortened: (§1)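 In yeast, human transcription factors were expressed with a GST fusion, then pulled down on glutathione beads and given DNA barcodes. Pooled with a tag-only sample, they were exposed to 200 nmole of a 16-mer random double-stranded DNA library (Tris/NaCl/DTT/glycerol buffer, room temperature, 30 min), washed, crosslinked with 0.1% formaldehyde, proximity-ligated using BsaI/T4 ligase for 1 h at 37 °C, PCR-amplified and read on an Illumina NextSeq500. Each hexamer's frequency of reads for a factor, divided by the matching frequency for the tag-only sample, gives the binding signal.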
# [2] = biological target: T2, ELK1 (Homo sapiens, UniProt P19419 1-428); conditions: protein: recombinant; tags: N-terminal GST; dsDNA, one strand shown
# T2 sequence: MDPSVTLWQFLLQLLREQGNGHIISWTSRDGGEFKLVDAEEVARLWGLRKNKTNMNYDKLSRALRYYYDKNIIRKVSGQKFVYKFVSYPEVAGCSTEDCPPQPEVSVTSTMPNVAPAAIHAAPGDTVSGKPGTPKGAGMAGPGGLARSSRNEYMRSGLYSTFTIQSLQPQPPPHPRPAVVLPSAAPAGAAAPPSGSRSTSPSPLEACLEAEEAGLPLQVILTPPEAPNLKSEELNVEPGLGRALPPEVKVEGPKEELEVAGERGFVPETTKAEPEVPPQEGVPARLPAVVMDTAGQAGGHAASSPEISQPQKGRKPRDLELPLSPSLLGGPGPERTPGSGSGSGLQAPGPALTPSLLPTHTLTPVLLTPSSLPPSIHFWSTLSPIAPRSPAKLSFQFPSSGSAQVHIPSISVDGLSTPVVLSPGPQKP
# Procedure, shortened: as §1
# [3] = biological target: T3, GABPA (Homo sapiens, UniProt Q06546 1-454); conditions: protein: recombinant; tags: N-terminal GST; dsDNA, one strand shown
# T3 sequence: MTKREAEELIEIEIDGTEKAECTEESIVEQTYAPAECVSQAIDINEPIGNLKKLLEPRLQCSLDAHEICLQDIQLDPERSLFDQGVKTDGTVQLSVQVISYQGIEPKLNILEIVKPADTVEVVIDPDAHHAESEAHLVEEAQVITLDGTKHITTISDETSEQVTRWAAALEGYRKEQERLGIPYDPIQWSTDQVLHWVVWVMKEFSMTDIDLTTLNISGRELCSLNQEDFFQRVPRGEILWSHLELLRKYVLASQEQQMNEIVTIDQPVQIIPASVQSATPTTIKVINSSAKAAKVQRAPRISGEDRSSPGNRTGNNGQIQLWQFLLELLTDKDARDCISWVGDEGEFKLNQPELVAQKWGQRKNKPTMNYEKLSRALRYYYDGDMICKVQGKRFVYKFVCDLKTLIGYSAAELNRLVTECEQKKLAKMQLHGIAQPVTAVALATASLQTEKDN
# Procedure, shortened: as §1
# [4] = biological target: T4, ERG (Homo sapiens, UniProt P11308 1-479); conditions: protein: recombinant; tags: N-terminal GST; dsDNA, one strand shown
# T4 sequence: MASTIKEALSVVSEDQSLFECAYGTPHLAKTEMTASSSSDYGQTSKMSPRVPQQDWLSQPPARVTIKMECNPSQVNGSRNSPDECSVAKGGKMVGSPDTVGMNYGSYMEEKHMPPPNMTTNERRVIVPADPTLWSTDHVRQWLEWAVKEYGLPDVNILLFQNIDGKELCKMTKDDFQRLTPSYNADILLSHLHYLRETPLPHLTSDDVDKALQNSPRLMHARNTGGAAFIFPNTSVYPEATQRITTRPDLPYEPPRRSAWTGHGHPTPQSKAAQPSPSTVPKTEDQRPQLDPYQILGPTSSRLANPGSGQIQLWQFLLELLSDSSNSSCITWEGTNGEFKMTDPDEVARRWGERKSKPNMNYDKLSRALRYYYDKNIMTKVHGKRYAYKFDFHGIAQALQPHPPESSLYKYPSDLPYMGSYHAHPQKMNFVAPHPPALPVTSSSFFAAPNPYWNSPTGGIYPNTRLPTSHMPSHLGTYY
# Procedure, shortened: as §1
# [5] = biological target: ELF1 (Homo sapiens, UniProt P32519 1-619); conditions: protein: recombinant; tags: N-terminal GST; dsDNA, one strand shown
# Procedure, shortened: as §1
# [6] = biological target: T5, EHF (Homo sapiens, UniProt Q9NZC4 1-300); conditions: protein: recombinant; tags: N-terminal GST; dsDNA, one strand shown
# T5 sequence: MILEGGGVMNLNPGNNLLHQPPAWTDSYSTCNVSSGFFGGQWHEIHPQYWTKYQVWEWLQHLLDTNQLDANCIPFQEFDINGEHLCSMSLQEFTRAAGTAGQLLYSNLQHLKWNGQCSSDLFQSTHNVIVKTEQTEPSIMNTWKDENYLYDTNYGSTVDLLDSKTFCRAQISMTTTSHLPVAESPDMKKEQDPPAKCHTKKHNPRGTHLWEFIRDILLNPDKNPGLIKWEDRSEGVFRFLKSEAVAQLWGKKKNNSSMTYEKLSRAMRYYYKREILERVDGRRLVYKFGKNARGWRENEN
# Procedure, shortened: as §1
# [7] = biological target: SPI1 (Homo sapiens, UniProt P17947 1-270); conditions: protein: recombinant; tags: N-terminal GST; dsDNA, one strand shown
# Procedure, shortened: as §1
# [8] = biological target: SPIB (Homo sapiens, UniProt Q01892 1-262); conditions: protein: recombinant; tags: N-terminal GST; dsDNA, one strand shown
# Procedure, shortened: as §1
# [9] = biological target: T6, ELK3 (Homo sapiens, UniProt P41970 1-407); conditions: protein: recombinant; tags: N-terminal GST; dsDNA, one strand shown
# T6 sequence: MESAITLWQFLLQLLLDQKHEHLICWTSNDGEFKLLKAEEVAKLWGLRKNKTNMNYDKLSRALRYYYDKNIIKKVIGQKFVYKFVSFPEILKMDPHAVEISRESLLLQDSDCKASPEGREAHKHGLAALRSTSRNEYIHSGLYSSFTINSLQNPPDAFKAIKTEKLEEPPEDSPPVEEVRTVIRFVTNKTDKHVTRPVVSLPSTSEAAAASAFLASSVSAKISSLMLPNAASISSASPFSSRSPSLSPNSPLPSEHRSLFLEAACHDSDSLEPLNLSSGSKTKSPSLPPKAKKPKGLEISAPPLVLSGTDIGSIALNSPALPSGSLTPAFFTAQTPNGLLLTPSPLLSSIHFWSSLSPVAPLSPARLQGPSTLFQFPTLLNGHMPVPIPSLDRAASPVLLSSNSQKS
# Procedure, shortened: as §1
# [10] = biological target: T7, FEV (Homo sapiens, UniProt Q99581 1-238); conditions: protein: recombinant; tags: N-terminal GST; dsDNA, one strand shown
# T7 sequence: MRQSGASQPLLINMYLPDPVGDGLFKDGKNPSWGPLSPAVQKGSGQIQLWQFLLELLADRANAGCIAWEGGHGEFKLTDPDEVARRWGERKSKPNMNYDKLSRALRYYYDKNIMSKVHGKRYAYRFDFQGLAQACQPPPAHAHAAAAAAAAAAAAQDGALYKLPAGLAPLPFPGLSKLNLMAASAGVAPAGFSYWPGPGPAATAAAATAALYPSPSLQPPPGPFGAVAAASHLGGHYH
# Procedure, shortened: as §1
# [11] = biological target: ETV5 (Homo sapiens, UniProt P41161 1-510); conditions: protein: recombinant; tags: N-terminal GST; dsDNA, one strand shown
# Procedure, shortened: as §1
# [12] = biological target: HSF1 (Homo sapiens, UniProt Q00613 1-529); conditions: protein: recombinant; tags: N-terminal GST; chain copies: 3; dsDNA, one strand shown
# Procedure, shortened: as §1
# [13] = biological target: T8, SPIC (Homo sapiens, UniProt Q8N5J4 1-248); conditions: protein: recombinant; tags: N-terminal GST; dsDNA, one strand shown
# T8 sequence: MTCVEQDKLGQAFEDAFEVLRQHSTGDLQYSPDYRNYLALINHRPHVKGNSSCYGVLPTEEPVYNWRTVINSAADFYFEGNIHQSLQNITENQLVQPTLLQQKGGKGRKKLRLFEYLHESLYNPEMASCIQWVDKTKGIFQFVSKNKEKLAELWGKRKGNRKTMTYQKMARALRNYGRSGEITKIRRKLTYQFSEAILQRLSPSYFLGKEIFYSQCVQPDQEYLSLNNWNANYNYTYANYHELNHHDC
# Procedure, shortened: as §1
# [14] = biological target: ELF4 (Homo sapiens, UniProt Q99607 1-663); conditions: protein: recombinant; tags: N-terminal GST; dsDNA, one strand shown
# Procedure, shortened: as §1
# [15] = biological target: T9, ELK4 (Homo sapiens, UniProt P28324-2 1-405); conditions: protein: recombinant; tags: N-terminal GST; dsDNA, one strand shown
# T9 sequence: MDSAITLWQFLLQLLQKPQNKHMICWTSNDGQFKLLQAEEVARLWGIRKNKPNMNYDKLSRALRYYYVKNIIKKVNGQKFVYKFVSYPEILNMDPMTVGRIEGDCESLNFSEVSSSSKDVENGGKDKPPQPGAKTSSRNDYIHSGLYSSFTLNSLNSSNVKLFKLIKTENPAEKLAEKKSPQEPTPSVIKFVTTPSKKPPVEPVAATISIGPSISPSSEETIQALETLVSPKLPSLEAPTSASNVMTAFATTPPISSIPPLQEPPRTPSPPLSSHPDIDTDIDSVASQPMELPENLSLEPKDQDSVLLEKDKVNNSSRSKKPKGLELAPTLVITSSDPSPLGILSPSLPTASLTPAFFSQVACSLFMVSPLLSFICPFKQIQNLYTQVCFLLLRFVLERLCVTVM
# Procedure, shortened: as §1
# [16] = biological target: T10, ETV2 (Homo sapiens, UniProt O00321 1-342); conditions: protein: recombinant; tags: N-terminal GST; dsDNA, one strand shown
# T10 sequence: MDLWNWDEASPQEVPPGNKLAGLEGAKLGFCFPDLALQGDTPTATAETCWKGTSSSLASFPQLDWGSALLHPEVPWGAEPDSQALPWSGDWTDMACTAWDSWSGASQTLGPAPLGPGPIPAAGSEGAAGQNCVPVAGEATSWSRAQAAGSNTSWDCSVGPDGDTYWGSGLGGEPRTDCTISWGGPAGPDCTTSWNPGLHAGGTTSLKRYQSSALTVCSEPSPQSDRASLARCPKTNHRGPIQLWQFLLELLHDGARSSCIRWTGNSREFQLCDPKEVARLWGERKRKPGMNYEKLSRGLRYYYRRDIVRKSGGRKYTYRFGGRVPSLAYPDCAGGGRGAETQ
# Procedure, shortened: as §1
# [17] = biological target: T11, ELF3 (Homo sapiens, UniProt P78545 1-371); conditions: protein: recombinant; tags: N-terminal GST; dsDNA, one strand shown
# T11 sequence: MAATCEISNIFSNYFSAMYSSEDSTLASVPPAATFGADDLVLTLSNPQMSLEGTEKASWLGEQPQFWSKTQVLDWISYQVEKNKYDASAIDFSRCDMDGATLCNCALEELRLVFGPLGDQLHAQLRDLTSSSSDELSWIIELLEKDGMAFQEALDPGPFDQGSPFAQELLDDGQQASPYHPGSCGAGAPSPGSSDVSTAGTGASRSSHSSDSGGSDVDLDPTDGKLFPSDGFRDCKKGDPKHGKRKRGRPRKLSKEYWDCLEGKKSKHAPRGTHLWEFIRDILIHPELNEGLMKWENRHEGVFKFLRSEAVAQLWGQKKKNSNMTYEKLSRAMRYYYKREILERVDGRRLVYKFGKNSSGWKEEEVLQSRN
# Procedure, shortened: as §1
# [18] = biological target: ETV1 (Homo sapiens, UniProt P50549 1-477); conditions: protein: recombinant; tags: N-terminal GST; dsDNA, one strand shown
# Procedure, shortened: as §1
# Sequence of HSF1 (Q00613 whole entry): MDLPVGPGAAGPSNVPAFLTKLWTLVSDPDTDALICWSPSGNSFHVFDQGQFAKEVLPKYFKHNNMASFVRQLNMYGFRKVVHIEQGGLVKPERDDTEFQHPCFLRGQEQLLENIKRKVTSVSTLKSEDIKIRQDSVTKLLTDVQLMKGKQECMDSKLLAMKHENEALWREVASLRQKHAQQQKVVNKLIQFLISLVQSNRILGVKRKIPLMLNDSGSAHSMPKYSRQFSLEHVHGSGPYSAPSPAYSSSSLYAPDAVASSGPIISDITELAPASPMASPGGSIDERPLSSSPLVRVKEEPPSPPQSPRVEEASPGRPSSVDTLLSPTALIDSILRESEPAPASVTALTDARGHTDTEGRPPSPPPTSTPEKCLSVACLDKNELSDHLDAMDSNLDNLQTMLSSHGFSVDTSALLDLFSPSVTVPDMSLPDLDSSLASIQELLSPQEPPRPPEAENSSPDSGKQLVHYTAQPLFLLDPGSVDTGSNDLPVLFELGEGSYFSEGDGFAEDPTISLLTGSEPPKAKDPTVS
# Sequence of SPIB (Q01892 whole entry): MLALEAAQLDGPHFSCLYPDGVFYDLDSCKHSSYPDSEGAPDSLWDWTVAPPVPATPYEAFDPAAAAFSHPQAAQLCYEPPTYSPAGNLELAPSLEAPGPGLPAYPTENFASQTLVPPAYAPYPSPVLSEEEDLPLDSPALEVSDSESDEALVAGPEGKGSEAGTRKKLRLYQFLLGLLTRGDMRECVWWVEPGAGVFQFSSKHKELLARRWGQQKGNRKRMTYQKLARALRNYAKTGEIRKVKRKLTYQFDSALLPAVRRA
# Sequence of ETV1 (P50549 whole entry): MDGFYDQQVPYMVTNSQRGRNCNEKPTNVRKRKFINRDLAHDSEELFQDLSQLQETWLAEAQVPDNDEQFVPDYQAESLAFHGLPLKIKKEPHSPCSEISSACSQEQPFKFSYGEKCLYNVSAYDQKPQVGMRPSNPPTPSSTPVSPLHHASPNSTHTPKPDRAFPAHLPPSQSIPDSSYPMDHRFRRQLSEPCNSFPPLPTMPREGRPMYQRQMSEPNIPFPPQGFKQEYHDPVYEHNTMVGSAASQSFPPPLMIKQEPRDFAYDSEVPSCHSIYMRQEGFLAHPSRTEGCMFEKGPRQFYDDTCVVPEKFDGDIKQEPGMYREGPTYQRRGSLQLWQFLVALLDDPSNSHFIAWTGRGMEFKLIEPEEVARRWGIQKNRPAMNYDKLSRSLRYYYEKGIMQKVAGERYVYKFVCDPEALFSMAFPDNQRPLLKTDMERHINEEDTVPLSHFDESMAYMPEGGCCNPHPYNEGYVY
# Sequence of ELF4 (Q99607 whole entry): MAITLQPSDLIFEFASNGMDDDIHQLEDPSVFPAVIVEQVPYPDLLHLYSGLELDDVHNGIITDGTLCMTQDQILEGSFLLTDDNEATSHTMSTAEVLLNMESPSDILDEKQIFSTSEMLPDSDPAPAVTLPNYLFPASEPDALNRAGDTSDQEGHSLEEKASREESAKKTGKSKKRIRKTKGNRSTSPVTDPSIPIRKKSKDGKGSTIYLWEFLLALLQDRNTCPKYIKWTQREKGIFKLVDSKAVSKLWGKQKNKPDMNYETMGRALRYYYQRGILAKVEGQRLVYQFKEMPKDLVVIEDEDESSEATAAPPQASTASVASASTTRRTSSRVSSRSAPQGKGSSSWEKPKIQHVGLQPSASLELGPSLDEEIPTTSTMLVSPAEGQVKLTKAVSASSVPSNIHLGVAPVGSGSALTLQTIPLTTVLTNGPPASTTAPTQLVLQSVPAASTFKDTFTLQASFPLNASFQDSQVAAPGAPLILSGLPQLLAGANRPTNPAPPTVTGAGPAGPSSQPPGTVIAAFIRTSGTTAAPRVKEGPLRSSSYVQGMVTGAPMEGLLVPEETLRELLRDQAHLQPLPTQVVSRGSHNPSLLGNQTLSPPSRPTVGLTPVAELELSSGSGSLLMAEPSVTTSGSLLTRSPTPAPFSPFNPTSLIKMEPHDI
# Sequence of ELF1 (P32519 whole entry): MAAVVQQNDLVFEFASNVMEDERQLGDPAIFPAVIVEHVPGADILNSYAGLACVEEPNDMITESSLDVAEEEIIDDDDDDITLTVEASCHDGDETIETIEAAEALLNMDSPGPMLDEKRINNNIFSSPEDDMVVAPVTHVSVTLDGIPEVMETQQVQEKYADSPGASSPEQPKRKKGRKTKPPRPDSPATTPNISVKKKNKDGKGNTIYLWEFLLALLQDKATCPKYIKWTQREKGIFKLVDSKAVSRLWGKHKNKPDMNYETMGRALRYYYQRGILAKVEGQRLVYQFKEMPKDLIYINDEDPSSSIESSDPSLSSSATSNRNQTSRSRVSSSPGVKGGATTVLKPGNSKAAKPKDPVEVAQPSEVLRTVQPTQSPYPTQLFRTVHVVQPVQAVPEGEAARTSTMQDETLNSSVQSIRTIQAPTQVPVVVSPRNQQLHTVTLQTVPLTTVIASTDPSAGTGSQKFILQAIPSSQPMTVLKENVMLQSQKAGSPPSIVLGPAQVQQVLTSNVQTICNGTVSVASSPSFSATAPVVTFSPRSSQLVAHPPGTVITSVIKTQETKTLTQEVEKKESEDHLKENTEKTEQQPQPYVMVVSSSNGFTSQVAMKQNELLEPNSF
# Sequence of ETV5 (P41161 whole entry): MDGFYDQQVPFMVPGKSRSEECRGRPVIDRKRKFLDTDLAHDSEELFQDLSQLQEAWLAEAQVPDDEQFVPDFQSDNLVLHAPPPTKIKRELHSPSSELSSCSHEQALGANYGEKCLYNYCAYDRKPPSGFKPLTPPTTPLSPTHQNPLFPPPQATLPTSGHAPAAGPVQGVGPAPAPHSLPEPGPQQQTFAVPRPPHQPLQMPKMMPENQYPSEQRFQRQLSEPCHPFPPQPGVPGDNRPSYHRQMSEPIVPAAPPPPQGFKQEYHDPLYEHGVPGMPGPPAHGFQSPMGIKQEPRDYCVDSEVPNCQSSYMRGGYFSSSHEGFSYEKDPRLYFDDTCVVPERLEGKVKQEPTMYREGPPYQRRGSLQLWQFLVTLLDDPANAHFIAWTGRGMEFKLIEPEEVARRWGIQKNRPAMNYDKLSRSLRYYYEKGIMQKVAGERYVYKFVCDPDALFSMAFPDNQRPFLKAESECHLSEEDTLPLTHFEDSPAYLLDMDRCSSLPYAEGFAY
sequence,measurement,setting,value
GTCTTC,binding signal,[1],"1.4 fold enrichment (6-mer frequency, TF over GST control)"
same,binding signal,[2],"1.31 fold enrichment (6-mer frequency, TF over GST control)"
same,binding signal,[3],"1.19 fold enrichment (6-mer frequency, TF over GST control)"
same,binding signal,[4],"1.42 fold enrichment (6-mer frequency, TF over GST control)"
same,binding signal,[5],"1.43 fold enrichment (6-mer frequency, TF over GST control)"
same,binding signal,[6],"1.31 fold enrichment (6-mer frequency, TF over GST control)"
same,binding signal,[7],"1.28 fold enrichment (6-mer frequency, TF over GST control)"
same,binding signal,[8],"1.29 fold enrichment (6-mer frequency, TF over GST control)"
same,binding signal,[9],"1.17 fold enrichment (6-mer frequency, TF over GST control)"
same,binding signal,[10],"1.34 fold enrichment (6-mer frequency, TF over GST control)"
same,binding signal,[11],"1.31 fold enrichment (6-mer frequency, TF over GST control)"
same,binding signal,[12],"1.17 fold enrichment (6-mer frequency, TF over GST control)"
same,binding signal,[13],"1.18 fold enrichment (6-mer frequency, TF over GST control)"
same,binding signal,[14],"1.23 fold enrichment (6-mer frequency, TF over GST control)"
same,binding signal,[15],"1.14 fold enrichment (6-mer frequency, TF over GST control)"
same,binding signal,[16],"1.22 fold enrichment (6-mer frequency, TF over GST control)"
same,binding signal,[17],"1.46 fold enrichment (6-mer frequency, TF over GST control)"
same,binding signal,[18],"1.29 fold enrichment (6-mer frequency, TF over GST control)"
